Compound activity (PubChem BioAssay)
The entries come from a sample that favours hits as a whole.
IDE exosite FP: exo-site inhibitors of human insulin-degrading enzyme; P14735; 6.3% of 17,000 active; z-score at 20 µM; AID 1259349; purified IDE, FL-6b probe fluorescence polarization; stronger effect = lower value;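 active = z-score of -3 or lower, meaning strong loss of probe binding signal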;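 also: His-tagged human IDE residues 42-1019 made in E. coli with 30 nM FL-6b probe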
Target sequence (P14735 42-1019 limits assumed): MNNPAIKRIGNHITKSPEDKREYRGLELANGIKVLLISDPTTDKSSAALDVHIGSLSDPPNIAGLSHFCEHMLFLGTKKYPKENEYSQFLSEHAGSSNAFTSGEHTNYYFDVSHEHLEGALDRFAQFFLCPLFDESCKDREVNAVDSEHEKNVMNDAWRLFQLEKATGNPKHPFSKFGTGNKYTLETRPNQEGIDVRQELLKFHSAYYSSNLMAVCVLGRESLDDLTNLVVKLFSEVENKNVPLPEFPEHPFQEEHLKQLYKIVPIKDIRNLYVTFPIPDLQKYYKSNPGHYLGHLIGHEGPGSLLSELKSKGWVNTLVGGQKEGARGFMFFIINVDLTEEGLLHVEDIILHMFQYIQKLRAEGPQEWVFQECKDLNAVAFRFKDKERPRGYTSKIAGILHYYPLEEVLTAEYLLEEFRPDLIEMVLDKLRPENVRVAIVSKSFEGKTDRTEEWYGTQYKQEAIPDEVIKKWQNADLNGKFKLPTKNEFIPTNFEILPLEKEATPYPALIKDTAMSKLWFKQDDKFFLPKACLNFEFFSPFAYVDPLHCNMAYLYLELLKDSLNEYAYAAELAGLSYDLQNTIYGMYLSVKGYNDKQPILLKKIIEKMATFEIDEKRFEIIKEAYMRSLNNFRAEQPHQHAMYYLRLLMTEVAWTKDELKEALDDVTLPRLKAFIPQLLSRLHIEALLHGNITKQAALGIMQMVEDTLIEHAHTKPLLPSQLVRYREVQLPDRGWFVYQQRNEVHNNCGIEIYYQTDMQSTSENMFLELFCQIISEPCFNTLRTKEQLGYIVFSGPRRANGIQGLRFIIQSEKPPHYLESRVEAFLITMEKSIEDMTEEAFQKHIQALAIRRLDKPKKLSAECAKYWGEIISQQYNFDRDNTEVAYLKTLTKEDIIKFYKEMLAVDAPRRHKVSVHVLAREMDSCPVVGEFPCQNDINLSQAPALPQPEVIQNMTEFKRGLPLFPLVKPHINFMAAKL
* hit, by the source's call.

SMILES	IDE exosite FP
C/C=C/c1ccc([C@H]2[C@@H](CO)N3CCCCN(C(=O)Cc4cccnc4)C[C@@H]23)cc1	-0.18
O=C(Cc1cccnc1)N1CCCCN2[C@H](C1)[C@H](c1ccc(/C=C/c3ccccc3)cc1)[C@@H]2CO	-5.5*
N#Cc1cccc(-c2ccc([C@H]3[C@@H](CO)N4CCCCN(C(=O)Cc5ccccc5)C[C@@H]34)cc2)c1	2.5
COc1ccc(-c2ccc([C@@H]3[C@H](CO)N4CCCCN(C(=O)Cc5ccccc5)C[C@@H]34)cc2)cc1	-3.1*
COc1ccccc1CN1[C@H](CO)[C@@H](c2ccccc2)C12CN(C(=O)Cc1ccccc1)C2	2.2
COc1ccc(-c2ccc([C@H]3[C@H](CO)N4CCCCN(C(=O)Cc5ccccc5)C[C@@H]34)cc2)cc1	0.59
O=C(Cc1ccncc1)N1CCCCN2[C@H](CO)[C@H](c3ccc(C#Cc4ccccc4F)cc3)[C@H]2C1	-4.2*
O=C(Cc1ccccn1)N1CCCCN2[C@H](CO)[C@@H](c3ccc(-c4ccccc4)cc3)[C@H]2C1	-0.097
O=C(Cc1cccnc1)N1CCCCN2[C@H](CO)[C@H](c3ccc(/C=C/c4ccccc4)cc3)[C@@H]2C1	-11*
O=C(Cc1ccccn1)N1CCCCN2[C@H](C1)[C@@H](c1ccc(-c3ccccc3F)cc1)[C@@H]2CO	-4.5*
OC[C@H]1Nc2ccc(C#Cc3cccnc3)cc2[C@H]2NCC[C@H]21	2.8
O=C1CNC[C@@H]2[C@H](c3ccc(Br)cc3)[C@H](CO)N12	-0.043
COc1ccc(C#Cc2ccc([C@@H]3[C@H](CO)N4CCCCN(C(=O)Cc5ccncc5)C[C@@H]34)cc2)cc1	3.8
O=C1CNC[C@@H]2[C@@H](c3ccc(Br)cc3)[C@@H](CO)N12	-0.99
O=C(Cc1ccncc1)N1CCCCN2[C@@H](CO)[C@@H](c3ccc(C#CC4(O)CCCC4)cc3)[C@@H]2C1	2.8
O=C(Cc1ccccc1)N1CCCCN2[C@@H](CO)[C@H](c3ccc(C#CC4(O)CCCC4)cc3)[C@@H]2C1	3.4
O=C(Cc1ccccn1)N1CCCCN2[C@@H](CO)[C@H](c3ccc(-c4ccccc4)cc3)[C@@H]2C1	1.9
COc1cccc(-c2ccc([C@@H]3[C@@H](CO)N4CCCCN(C(=O)Cc5ccncc5)C[C@H]34)cc2)c1	0.079
C/C=C/c1ccc([C@@H]2[C@@H](CO)N3CCCCN(C(=O)Cc4cccnc4)C[C@@H]23)cc1	0.079
COc1ccc(-c2ccc([C@H]3[C@@H](CO)N4CCCCN(C(=O)Cc5ccccc5)C[C@@H]34)cc2)cc1	0.58
N#Cc1cccc(-c2ccc([C@H]3[C@H]4CN(C(=O)Cc5ccccc5)CCCCN4[C@H]3CO)cc2)c1	2.1
O=C1CNC[C@@H]2[C@H](c3ccc(Br)cc3)[C@@H](CO)N12	0.7
Cc1ccccc1-c1ccc([C@@H]2[C@H]3CN(C(=O)Cc4ccccn4)CCCCN3[C@H]2CO)cc1	-10*
CN(C)CC#Cc1ccc([C@@H]2[C@H](CO)N3CCCCN(C(=O)Cc4ccccn4)C[C@@H]23)cc1	-0.7
O=C(Cc1ccncc1)N1CCCCN2[C@H](C1)[C@@H](c1ccc(C#CC3(O)CCCC3)cc1)[C@@H]2CO	1.1
SMILES	IDE exosite FP
O=C(Cc1ccccn1)N1CCCCN2[C@H](C1)[C@H](c1ccc(-c3ccccc3)cc1)[C@@H]2CO	-2.4
COc1cccc(-c2ccc([C@H]3[C@@H](CO)N4CCCCN(C(=O)Cc5ccncc5)C[C@@H]34)cc2)c1	1.1
C/C=C/c1ccc(C2[C@@H]3CN(C(=O)c4cnccn4)C[C@H]2N3)cc1 (some centres undefined)	-0.29
O=C(Cc1ccccc1)N1CCCCN2[C@H](CO)[C@@H](c3ccc(C#Cc4ccccc4)cc3)[C@@H]2C1	-1.3
COc1cccc(-c2ccc([C@@H]3[C@@H](CO)N4CCCCN(C(=O)Cc5ccncc5)C[C@@H]34)cc2)c1	-2.3
O=C(Cc1ccccn1)N1CCCCN2[C@H](CO)[C@H](c3ccc(-c4ccccc4)cc3)[C@@H]2C1	-0.96
COC(=O)[C@@H]1[C@@H](CO)[C@@H]2Cn3c(ccc(-c4cccc(F)c4)c3=O)[C@H]1N2Cc1ccncc1	-0.19
O=C(Cc1cccnc1)N1CCCCN2[C@H](CO)[C@H](c3ccc(C#CC4CCCC4)cc3)[C@@H]2C1	1.4
Cc1ccccc1-c1ccc([C@H]2[C@H]3CN(C(=O)Cc4ccccn4)CCCCN3[C@H]2CO)cc1	-0.98
C/C=C/c1ccc([C@@H]2[C@H](CO)N3CCCCN(C(=O)Cc4cccnc4)C[C@@H]23)cc1	-0.6
C/C=C/c1ccc([C@@H]2[C@H]3CN(C(=O)Cc4ccncc4)CCCCN3[C@H]2CO)cc1	2.8
O=C(O)[C@@H]1[C@@H](CO)[C@@H]2Cn3c(ccc(-c4cccnc4)c3=O)[C@H]1N2C(=O)Nc1cc(F)ccc1F	0.2
N#Cc1cccc(-c2ccc([C@H]3[C@@H](CO)N4CCCCN(C(=O)Cc5ccccc5)C[C@H]34)cc2)c1	3.1
Cc1ccccc1-c1ccc([C@H]2[C@@H](CO)N3CCCCN(C(=O)Cc4ccccn4)C[C@@H]23)cc1	-5.7*
